Screening data (PubChem BioAssay)
Sampled rows, rich in hits. Any-hit rate of the full collection: about 0.36%.
RGS4 inhibitor = inhibitors of human regulator of G protein signaling 4 | P49798 | Transcreener GDP fluorescence polarization, RGS4-accelerated GTP hydrolysis | Potency, µM (titrated, usually from 114 µM), without a hit: at the top dose activity change, negative = inhibition, usual class: inhibitors | hit rate 0.039% among 390,000 | AID 504845; further: potency means the concentration at half of the fitted maximal effect; on the % scale 0 is the no-effect control and ±100 the full control effect; nearly all actives have a fitted effect of over 75% in size
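MLSMR compounds (23 nl, pin-transferred) preincubated 10 min at room temperature with a 500nM (2x) first reagent, then RGS4 at 900nM (2x) plus Transcreener GDP mix added; fluorescence polarization (620/688 nm) read before and after 90 min at 30 °C.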
Mm-Cpn inhibitor = blocks the Methanococcus maripaludis chaperonin Mm-Cpn; purified Mm-Cpn ATPase, ADP Transcreener TR-FRET; Potency, µM (titrated, usually from 76.9 µM), without a hit: at the top dose activity, negative = inhibition, usual class: inhibitors; hit rate 0.031% among 330,000; further: potency means the concentration at half of the fitted maximal effect; on the % scale 0 is the no-effect control and ±100 the full control effect; nearly all actives have a fitted effect of over 80% in size
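Reaction buffer contained 30 mM Tris pH 7.4, 100 mM KCl, 5 mM MgCl2 and 1 mM DTT. Mm-CPN (25 nM final) hydrolysed 10 uM ATP over 30 min at 37°C; ADP was read by HTRF.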
CCT chaperon mod = modulators of cytosolic chaperonin (CCT/TRiC) activity; purified chaperonin ATPase assay, HTRF ADP detection, 30 min; AID 651819; activity change, % (concentration not given with the values), hits read low; hit rate 0.3% among 360,000; in the data active means activity change below about -30%; further: on the % scale 0 is the no-effect control and ±100 the full control effect
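First, chaperonin was dispensed at 40 nM or 20 nM final depending on batch activity. Next, compounds were pinned at 76 uM and ATP added at 10 uM. After 30 min at 37 °C, ADP detection reagents ran 30 min at ambient temperature.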
ERG Ets-DNA blk = blocks human ERG Ets domain binding to DNA; P11308; fluorescence polarization, His-ERG Ets domain / labelled DNA; Potency, µM (highest dose often 76.9 µM), without a hit: at the highest dose FP activity, negative = inhibition, usual class: inhibitors; hit rate 0.028% among 370,000; AID 624246; active means well fitted inhibition curve with a large enough effect in the polarisation, with a control signal flat; inconclusive means small, poorly fitted or top-dose-only effect, or effect the other way, or a change in a side signal; inactive means no such curve, though single readings can be large or run the other way; the % refers to the polarisation;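 further: polarization taken with two DNA probes labelled with fluorescein and Texas red; potency means the concentration at half of the fitted maximal effect; % of control where 0% means no effect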
Target sequence (P11308 whole entry, looked up, the tested form may be a part): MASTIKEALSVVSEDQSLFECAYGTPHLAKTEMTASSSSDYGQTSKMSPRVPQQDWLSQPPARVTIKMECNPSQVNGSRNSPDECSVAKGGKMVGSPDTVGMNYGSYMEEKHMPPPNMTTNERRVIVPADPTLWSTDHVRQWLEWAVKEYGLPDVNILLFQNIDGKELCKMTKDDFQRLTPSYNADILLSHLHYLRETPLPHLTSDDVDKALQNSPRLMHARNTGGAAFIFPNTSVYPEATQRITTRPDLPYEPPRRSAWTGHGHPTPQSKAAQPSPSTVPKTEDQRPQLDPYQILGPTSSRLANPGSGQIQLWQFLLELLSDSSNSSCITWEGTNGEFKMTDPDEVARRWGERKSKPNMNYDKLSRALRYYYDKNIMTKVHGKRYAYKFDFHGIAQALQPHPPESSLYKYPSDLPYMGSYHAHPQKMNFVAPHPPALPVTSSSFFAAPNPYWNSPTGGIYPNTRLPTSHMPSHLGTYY
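His-tagged ERG Ets domain (1 uM in the protein solution; 300mM KCl, 50mM Tris-HCl, 1mM EDTA, 1mM DTT, pH 7.5) received compound, then a probe mix of 5 nM fluorescein-DNA and 100nM Texas-615-DNA. Fluorescence polarization was read for both dyes.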
PTHR1 ag = PTHR1 (human) receptor agonism. AID 743266. HEK293 GP2 PTHR1 cells, GloSensor cAMP luminescence, 1 h. Potency, µM (top dose mostly 115 µM), for the others: at the top dose activation, actives largely listed as activators. hit rate 0.075% among 410,000; further: potency means the concentration at half of the fitted maximal effect; nearly all actives have a fitted effect of over 55% in size
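HEK-293-derived GP2 cells expressing PTHR1 and a GloSensor cAMP reporter, 3,000/well, plated overnight, given luciferin plus IBMX (each 0.5 mM as added) for 1 h at 37 °C, then compound for 1 h at 37 °C. Luminescence was read after 15 min at room temperature.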
* hit, by the source's call; i = inactive; ? = inconclusive; . = no result given; ! = a repeat was not active; [ ] = another dose, or the depositor's remark. Unless noted, the call rests on the fitted dose curve; in most records, active means well fitted curve in the direction sought with a large enough effect; inconclusive means small, poorly fitted or top-dose-only effect, or another doubt; inactive means no such curve, though single readings can be large; an effect the other way counts as inactive or inconclusive.

SMILES | RGS4 inhibitor | Mm-Cpn inhibitor | CCT chaperon mod | ERG Ets-DNA blk | PTHR1 ag
Fc1ccc(C2=Nc3cccc4cccc(c34)N2)cc1 | -15.9% | 0.4% | -3.3 | -0.5% | -49.9%
O=[N+]([O-])c1ccc(/C=N/N2CCN(Cc3ccccc3)CC2)cc1 | -27.2% | 0.8% | -105.1* | 10.7% | -30.6%
Cc1cc(Nc2cccc(C(F)(F)F)c2)nc2ccc(NC(=O)Cc3ccc(Cl)cc3)cc12 | 3.2% | . | . | 8.7% | -23.3%
OCC1O[C@H]([S-])[C@H](O)[C@@H](O)[C@@H]1O.[Au+] (some centres not stated) | 0.597µM* | . | . | . | .
COC(=O)C(O)(NC(=O)c1ccncc1)C(F)(F)F (configuration not stated) | 36.8% | -0.9% | -2.6 | 4.6% | -24.7%
N[C@@H](Cc1c[nH]c2ccc(O)cc12)C(=O)O | 23.8µM*! | -10.6% | -0.2 | -5.7% | -9.9%
O=C(NCCc1ccccc1Cl)c1ccc2c(c1)nc1n2CCCCC1 | -16.6% | . | . | -2.5% | -42.2%
CC1CCN(C(=O)COC(=O)c2cc(Cl)c3c(c2)OCO3)CC1 | ? | 0.3% | 1.2 | -2.4%[15.4 µM] | -21.7%
CCOC(=O)c1c(NC(=S)NC)sc2c1CC(C)(C)SC2 | ? | -6.5% | -4.6 | 5.0% | -8.9%
N#CCC(=O)Nc1ccc(C(=O)OCC(=O)c2ccc3c(c2)OCO3)cc1 | -2.2% | 44.7µM* | 1.6 | 5.3% | -66.1%
COc1ccc([C@@H]2CC=C(C(=O)O)[C@H](c3ccccc3)N2S(=O)(=O)c2ccccc2C)cc1 | 13.9% | -0.6% | -49.3* | 0.8% | -24.5%
O=C(Cc1c[nH]c2ccccc12)NCc1ccc2c(c1)OCO2 | -32.9% | -2.5% | -37.7* | 3.2% | -5.2%[57.5 µM]
N[C@](CC1c2ccccc2Oc2ccccc21)(C(=O)O)[C@H]1C[C@@H]1C(=O)O | i | . | . | . | .
CC(=O)Nc1cccc(C(=O)OCc2ccc([N+](=O)[O-])cc2)c1 | 20.8% | -0.1% | -0.1 | 7.0% | -3.6%
COc1ccc(NS(=O)(=O)c2ccc(-c3cnc(C4CC4)o3)cc2)cc1OC | -21.6% | 1.2% | -66.3* | -0.1% | -96.3%
Cc1ccc(-c2c(C(=O)N/N=C/c3c[nH]c4ccccc34)nnn2-c2nonc2N)cc1 | ? | 0.0% | -73.6* | -1.1% | i
Cn1c(SCC(=O)Nc2ccc(N3CCOCC3)cc2)nnc1-c1ccccc1 | 14.8% | -1.1% | -35.2* | -2.4% | i
COC(=O)CN1C(=O)[C@H]2[C@@H](C3CC3)N3C(=O)CN(CCO)C(=O)[C@@]3(Cc3ccccc3)[C@H]2C1=O | 2.3% | 1.2% | -0.7 | 10.6% | 29.3%
Nc1ncnc2c1ncn2C1O[C@H](CO)[C@@H](O)[C@@H]1O (some centres not stated) | 22.1% | -2.6% | -0.3 | -3.1% | -6.4%
C/C=C/c1ccc(OCCCCN2CCN(CC)CC2)c(OC)c1 | -21.5%[56.9 µM] | 0.3% | -58.4* | 9.1% | i
CCN(c1ccccc1)S(=O)(=O)c1ccc2[nH]cc(C(=O)NCc3ccc(C)cc3)c(=O)c2c1 | 7.0% | . | . | 1.2% | -30.2%
Cc1ccc2c(c1)c1c3n2CCNC3CCC1 (configuration not stated) | -20.8% | -3.8% | -60.5*! | -8.1% | -6.0%
O=C(Nc1cccc(F)c1)c1ccc2c(c1)N(Cc1ccccc1)C(=O)c1ccccc1S2(=O)=O | -18.6% | . | . | 4.5% | -1.5%
COCCNC(=O)C1(C(F)(F)F)C/C(=C/CCO)CCCO1 (configuration not stated) | 16.8% | . | . | . | .
Nc1nc(Cl)nc2c1ncn2C1OCC(O)C(O)C1O (configuration not stated) | -46.6% | . | 0.0 | . | i
Cc1cc(-c2nnco2)c(C)n1-c1ccc(F)cc1 | 16.6% | -1.2% | -8.9 | . | 7.08µM*
